Reference: PubChem BioAssay (NCI)
About 83,000 compounds went through this panel and 20% of them were active in at least one assay; those are over-represented in the sample as a whole.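 Interpretation: 100, growth as untreated; towards 0, rising growth inhibition; 0, no net growth; 0 to -100, cell death. Compounds scoring below 10 were considered active.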 Unmarked numbers belong to inactive results. Activity calls are given as the source filed them.

Key:
Assay in all cases: NCI-60 one-dose screen, 48 h (100 = growth as untreated, 0 = no growth, -100 = all killed)
Settings in all cases: 10 µM unless noted
SR leukemia = test system: SR leukemia
RPMI-8226 leukemia = test system: RPMI-8226 leukemia
OVCAR-8 ovarian = test system: OVCAR-8 ovarian
OVCAR-5 ovarian = test system: OVCAR-5 ovarian
OVCAR-4 ovarian = test system: OVCAR-4 ovarian
SK-OV-3 ovarian = test system: SK-OV-3 ovarian
IGROV1 ovarian = test system: IGROV1 ovarian
OVCAR-3 ovarian = test system: OVCAR-3 ovarian
HS 578T breast = test system: HS 578T breast
NCI/ADR-RES ovarian = test system: NCI/ADR-RES ovarian

| SMILES | growth (SR leukemia) | growth (RPMI-8226 leukemia) | growth (OVCAR-8 ovarian) | growth (OVCAR-5 ovarian) | growth (OVCAR-4 ovarian) | growth (SK-OV-3 ovarian) | growth (IGROV1 ovarian) | growth (OVCAR-3 ovarian) | growth (HS 578T breast) | growth (NCI/ADR-RES ovarian) |
| --- | --- | --- | --- | --- | --- | --- | --- | --- | --- | --- |
| N#Cc1ccccc1-c1ccc(CN2C(=O)S/C(=C\c3ccc(Br)cc3)C2=O)cc1 | 89.3% | 103% | 101% | 101% | 90.2% | 94.3% | 98.3% | 112% | 92.3% | 94.1% |
| Cc1nc2sc(C(=O)Nc3ccccn3)c(N)c2cc1C(C)O (stereo not given) | 15.2% | 94.5% | 92.5% | 77.9% | 81% | 65.2% | 70.4% | 76.5% | 74.7% | 74.2% |
| Fc1ccc2[nH]cc(-c3nc(-c4c[nH]c5c(Cl)nccc45)cs3)c2c1 | 13.3% | 48.5% | 52% | 99.1% | 65.3% | 47.5% | 61.7% | 70.9% | 39% | 53.7% |
| CCN(CC)CCOc1ccc2ccc(=O)oc2c1 | -3.51% (active) | -4.27% (active) | 98.8% | 96% | 101% | 92.9% | 109% | 115% | 109% | 101% |
| COc1ccc(Nc2ncc(C#N)c(NCCCNC(=O)C3CCC3)n2)cc1 | 46.3% | 85.8% | 64% | 79.6% | 77.7% | 77.6% | 54.4% | 70.2% | 47.7% | 83.1% |
| C=C(C)[C@@H]1CC[C@]2(C(=O)N3CCN(C)CC3)CC[C@]3(C)[C@H](CC[C@@H]4[C@@](C)(CCC(=O)O)[C@H](C(=C)C)CC[C@]43C)[C@@H]12 | 56.9% | 58.6% | 88.9% | 111% | 97% | 89.6% | 104% | 88.8% | 86.7% | 92.4% |
| O=C(NCc1ccc(Cn2c(=O)sn(-c3ccccc3)c2=O)cc1)OCc1ccc2cccc(O)c2n1 | -11.3% (active) | -22.5% (active) | -0.135% (active) | -61.2% (active) | -33.6% (active) | 75.8% | -76.5% (active) | -87.1% (active) | -1.39% (active) | -28.1% (active) |
| COC(=O)[C@@]1(C)CC[C@]2(C)CC[C@]3(C)C4=CC=C5C(=CC(=O)C(O)=C5C)[C@]4(C)[C@@H](O)C[C@@]3(C)[C@@H]2C1 | -6.62% (active) | 3.73% (active) | 4.47% (active) | 66.7% | 34% | 82.4% | -46.8% (active) | -16.6% (active) | 27.4% | 49% |
| c1ccc(Cn2cc3c(c2-c2ccccc2)CCc2cnoc2-3)cc1 | 37.3% | 46.7% | 84.5% | 96% | 86.2% | 88% | 76.6% | 56.7% | 71.5% | 40.6% |
| COc1ccc(-c2cc(C(=O)N3N=C(c4ccc(N)cc4)CC3c3ccc(Cl)cc3)c3ccccc3n2)cc1 (stereo not given) | 14.5% | 16.2% | 14.2% | 51.6% | 59.6% | 21.6% | 43.9% | 3.86% (active) | 16.4% | 25.5% |
| c1ccc(-c2nc3ccccc3[nH]2)c(OCCCCCOc2ccccc2-c2nc3ccccc3[nH]2)c1 | 2.06% (active) | 23.8% | 64.3% | 92.2% | 58.9% | 169% | 70% | 59.7% | 89% | 63.9% |
| CCN(CC)C(=O)CC1=C(C)/C(=C/c2[nH]c(-c3ccc[nH]3)cc2OC)N=C1C | -30% (active) | 13.7% | 16.1% | 51.4% | 43.9% | 22.4% | 30.6% | 11.1% | 10.9% | 18.3% |
| Cc1nn(C)c2ncnc(N/N=C/c3cccc(O)c3O)c12 | 7.79% (active) | -8.14% (active) | 18.2% | 41.8% | 22% | 9.76% (active) | 15.4% | 25.5% | 52.3% | 11.9% |
| COC12C=C/C(=C(/C(=O)OCCSc3ccnn3C)C(=O)CCCCCCCCC3(OC)C=C/C(=C(/C(=O)OCCSc4ccnn4C)C(=O)CCCCCCCC1)O3)O2 | -7.77% (active) | -8.92% (active) | 17.3% | 37% | 20.4% | 75.1% | -3.71% (active) | 5.79% (active) | 39.4% | 25.2% |
| O=c1c2ccccc2n(C[C@H]2CO2)c2ccccc12 | 8.95% (active) | 1.45% (active) | 4.1% (active) | -12.7% (active) | 7.68% (active) | -13.5% (active) | -52.3% (active) | -19.7% (active) | 6.14% (active) | -14.3% (active) |
| CC[C@H](Nc1nc(N)nc(C)c1C#N)c1nc2cccc(CN(C)c3ncc(C(=O)NO)cn3)c2c(=O)n1-c1ccccc1 | 14.1% | 4.89% (active) | 4.22% (active) | 3.2% (active) | 31.4% | -19.4% (active) | -36.2% (active) | 5.16% (active) | 8.03% (active) | 73.3% |
| CCCCC#Cc1c(I)n(C2OC(CO[Si](C)(C)C(C)(C)C)C3OC(C)(C)OC32)c(=O)n(C(=O)c2ccccc2)c1=O (stereo not given) | 5.85% (active) | -55.2% (active) | 48.8% | 87.2% | 82.6% | 106% | 27.4% | -59.7% (active) | 12% | 74% |
| C#Cc1cccc(NC(=O)C2CCCCN2C(=O)CCl)c1 (stereo not given) | 2.64% [8.25 µM] (active) | -38.4% [8.25 µM] (active) | 2.11% [8.25 µM] (active) | -95% [8.25 µM] (active) | -66.9% [8.25 µM] (active) | 33.1% [8.25 µM] | -69.9% [8.25 µM] (active) | -66.3% [8.25 µM] (active) | -22.1% [8.25 µM] (active) | -5.37% [8.25 µM] (active) |
| Clc1ccc2nn3c4ccccc4c(OCCN4CCOCC4)nc3c2c1 | 88.1% | 91.8% | 85% | 93.2% | 90% | 94.1% | 71% | 97.5% | 97.5% | 80.4% |
| C=C1SC(=Nc2ccccc2Cl)N(C(=O)c2sc3ccccc3c2Cl)C1(C)C | 65.4% | 4.32% (active) | 61.4% | 92.4% | 29.8% | 58.6% | 297% | 39.6% | 73.5% | 31.7% |
| CC(C)(C)CC(C)(C)Nc1c(-c2c(O)c3ccccc3oc2=O)nc2sc3ccccc3n12 | 30.3% | 8.98% (active) | 22.2% | 66.9% | 41.9% | 30.4% | 29.5% | 55.2% | 30.1% | 40.1% |
| COC(=O)[C@@]12CC=C(C)[C@]3(C[C@H](c4ccoc4)OC3=O)[C@H]1C=C[C@@H](O)[C@@]2(O)C(=O)OC | 89.2% | 120% | 96.4% | 103% | 110% | 99.9% | 92.4% | 105% | 111% | 102% |
| COc1cc2ncnc(Nc3ccc(S(=O)(=O)Nc4nccs4)cc3)c2cc1OCCCN1CCCC1 | 99.1% | 107% | 99.7% | 109% | 110% | 98.6% | 110% | 109% | 110% | 108% |
| C/C(=C(\c1ccc(OCCN2CCCCCC2)cc1)c1ccc(OC(=O)c2ccccc2)cc1)c1ccc(Cl)cc1 | -16.1% (active) | 13.1% | 42.6% | 68.5% | 37.5% | 77.1% | 46.7% | 61.8% | 42% | 59% |
| O=C(Cn1nc(-c2cccc3ccccc23)ccc1=O)NCc1cccc(Cl)c1 | 22.2% [50 µM] | 23.7% [50 µM] | 39.5% [50 µM] | 67.8% [50 µM] | 41.4% [50 µM] | 61.5% [50 µM] | 47.2% [50 µM] | 38.6% [50 µM] | 61.6% [50 µM] | 27.1% [50 µM] |
| Nc1nc(N(Cc2ccccc2)c2ccccc2)c2cn[nH]c2n1 | 4.11% (active) | 58.5% | 80.3% | 100% | 78.6% | 95.6% | 80.7% | 76.7% | 58.2% | 59.9% |
